HCV inhibitor = blocks hepatitis C virus | Potency, µM (highest dose often 41.8 µM), inactives show top-dose activity change, negative = inhibition, hits mostly inhibitors | Huh7.5.1 HCVcc-Cre infection, luciferase reporter, 44 h | 340,000 compounds, 3.4% hits; further: potency means the concentration at half of the fitted maximal effect
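Luciferase read-out (15 sec integration) after a 15 min room-temperature substrate step quantifies HCVcc-Cre infection. Cells, 1,000 per well, had compound added 4 h post-plating, then virus at ~0.5 moi, and were cultured 44 h.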
FBPA Giardia inh = inhibitors of Giardia lamblia fructose-1,6-bisphosphate aldolase | A8B2U2 | Potency, µM (top dose mostly 59.6 µM), for inactives: at the highest dose activity, negative = inhibition, hits mostly inhibitors | purified Giardia FBPA | 290,000 compounds, 0.71% hits; further: potency means the concentration at half of the fitted maximal effect; nearly all actives have a fitted effect of over 55% in size
Target sequence (A8B2U2 whole entry, looked up): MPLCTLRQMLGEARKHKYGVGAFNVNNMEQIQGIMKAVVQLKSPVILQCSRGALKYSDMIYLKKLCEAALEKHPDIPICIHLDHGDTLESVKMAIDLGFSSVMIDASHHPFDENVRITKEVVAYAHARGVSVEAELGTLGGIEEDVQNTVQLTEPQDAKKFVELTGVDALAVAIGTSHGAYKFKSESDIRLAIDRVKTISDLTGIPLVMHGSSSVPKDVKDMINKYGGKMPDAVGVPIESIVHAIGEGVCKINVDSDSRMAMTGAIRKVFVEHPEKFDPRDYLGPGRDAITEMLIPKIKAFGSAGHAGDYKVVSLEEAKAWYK
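40 nM FBPA preincubated 10 min at RT with compound (up to 57.5 uM final), then substrate plus GAPDH/TPI/NAD/arsenate coupling and diaphorase/resazurin added. Fluorescence read after 20 min at RT, 525/598 nm.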
FMDV inh = foot and mouth disease virus antiviral activity; FMDV antiviral cell-based qHTS; Potency, µM (series often up to 57.9 µM), for the others: at the top dose activity change, negative = inhibition, actives largely listed as inhibitors; 410,000 compounds, 1.2% hits; calls by dose curve; tested in HEK293T cells; further: read-out not given here; potency means the concentration at half of the fitted maximal effect; nearly all actives have a fitted effect of over 45% in size
VACV mCherry inh = inhibitors of vaccinia virus infection (mCherry reporter signal). Vaccinia virus mCherry reporter infection, fluorescence. Potency, µM (titrated, usually from 36.5 µM), inactives show at the top dose activity change, negative = inhibition, actives largely listed as inhibitors. 310,000 compounds, 0.63% hits. AID 720579; calls by dose curve; tested in A549 cells; further: potency means the concentration at half of the fitted maximal effect; nearly all actives have a fitted effect of over 35% in size
HCMV inh = inhibitors of human cytomegalovirus. HFF cells, HCMV-luciferase reporter, 72 h; active compounds read low. 410,000 compounds, 4.5% hits. activity change, negative = inhibition, % at 57.5 µM; in the data active means activity change below about -60%; inconclusive means no clear call, values can overlap the other calls; inactive means above about -39%
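Steps: HFFs plated, 16 h 37C; compounds added; HCMV-luciferase added to MOI 1 PFU/cell; 72 h 37C; OneGlo reagent, 5 min room temperature; luminescence read, normalized to controls.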
VACV Venus inh = vaccinia inhibition (Venus reporter). Vaccinia virus Venus reporter expression, fluorescence. Potency, µM (top dose mostly 36.5 µM), for the others: at the highest dose activity change, negative = inhibition, hits mostly inhibitors. 330,000 compounds, 0.46% hits. AID 720580; calls by dose curve; tested in A549 cells; further: potency means the concentration at half of the fitted maximal effect; nearly all actives have a fitted effect of over 30% in size
Numbers without * were called inactive; i = inactive; ? = inconclusive; nt = no result given; [ ] = dose if it differs, or a comment. Hits are enriched below; roughly 7.5% of the tested compounds scored in any of these assays. Unless noted, the call rests on the fitted dose curve; in most records, active means well fitted curve in the direction sought with a large enough effect; inconclusive means small, poorly fitted or top-dose-only effect, or another doubt; inactive means no such curve, though single readings can be large; an effect the other way counts as inactive or inconclusive. On the % scale 0 is the no-effect control and ±100 the full control effect.

SMILES	HCV inhibitor	FBPA Giardia inh	FMDV inh	VACV mCherry inh	HCMV inh	VACV Venus inh
Cc1cc(Cl)ccc1NC(=O)CCCn1nc(C)c2c(C)n(-c3ccccc3)nc2c1=O	nt	nt	-8.1%	-14.6%	15.0	-14.0%
Cc1ccc(S(=O)(=O)N2CCC(C(=O)N3CCCC3C(=O)N[C@@H](CC(C)C)C(=O)NCC(N)=O)CC2)cc1 (stereo partly drawn)	1µM*	2.6%	-6.3%	-9.1%	14.1	-6.3%
CN(CC(=O)Nc1cc(S(=O)(=O)N2CCCC2)ccc1Cl)Cc1ccc2c(c1)OCO2	6.31µM*	nt	-20.3%	nt	?	nt
Cc1ccc(NC(=S)NCC2CCN(C(C)c3ccccc3)C2)cc1C (stereo not drawn)	-11.7%	3.9%	-2.8%	nt	-62.8*	nt
O=C(Cn1cnc2ccccc2c1=O)Nc1ccc2c(c1)OCO2	2.9%	-0.3%	36.3%	-17.2%	92.0	-8.9%
COc1ccc(/C=C2\CCCc3c2nc2ccccc2c3C(=O)O)cc1OC	nt	7.92µM*	nt	nt	nt	nt
Cc1nn(-c2ccccc2)c(N2CCCC2)c1/C=N/NC(=O)c1ccccc1O	?	3.8%	0.0%	-14.2%	-19.2	-15.9%
COc1ccc(NC(=O)C2CCCN(S(=O)(=O)c3ccc(-n4cnnn4)cc3)C2)cc1 (stereo not drawn)	-8.4%	-3.9%	-3.7%	-16.2%	-23.7	-12.2%
Cc1cc(N2CCN(c3ccc(F)cc3)CC2)n2nc(-c3ccc(Cl)cc3)nc2n1	nt	nt	-23.2%	-4.4%	11.2	2.8%
CCC1CCCCN1C(=O)CCNS(=O)(=O)c1ccc2c(c1)oc(=O)n2C (stereo not drawn)	5.7%	nt	1.2%	nt	-9.2	nt
COc1ccc(S(=O)(=O)N2CCC(c3nnnn3-c3ccccc3)CC2)cc1OC	nt	nt	25.1µM*	-19.0%	-38.7	-20.2%
CCCn1c2ccccc2c2cnn(CC(=O)NCCCN3CCN(c4ccccc4)CC3)c(=O)c21	11.2µM*	16.1%	-13.0%	-3.9%[7.34 µM]	-24.4	-6.6%[7.34 µM]
Cc1c(CCCl)c(Cl)n2c(nc3ccccc32)c1C#N	?	nt	3.55µM*	?	-98.7*	?
CCOC(=O)/C(=C\c1ccccc1)C(=O)c1cc(C(C)=O)c(Nc2ccccc2)s1	7.08µM*	-2.3%	14.1µM*	-10.6%	-105.1*	-2.0%
Cc1cc(C(=O)Nc2cnc3ccccc3c2)ccc1[N+](=O)[O-]	?	0.0%	58.7%	i	25.0	-7.9%
CC1=C(C(=O)Nc2ccccc2C)C(c2cccs2)n2nc(SCc3ccccc3)nc2N1 (stereo not drawn)	nt	nt	-25.3%	?	-64.7*	-22.3%
O=C(CNC(=O)c1cccc(F)c1)N/N=C/c1cccs1	9.5%	-1.4%	5.7%	nt	-62.2*	nt
COc1cc(C2C(C(=O)Nc3ccc(C)cc3C)=C(C)Nc3nc(SCc4ccccc4)nn32)cc(OC)c1OC (stereo not drawn)	nt	nt	-1.7%	-8.1%	-74.1*	-11.1%
NC(=O)NC(=O)Nc1ccccc1Cl	-6.4%	1.9%	22.5%	nt	-0.9	nt
CCCCNCC1C(Oc2ccc(Cl)cc2)C(=O)N1c1ccccc1C (stereo not drawn)	?	-16.0%	-22.8%	i	-78.6*	?
CC1=C(C(=O)OC2CCCCC2)C(c2cccc([N+](=O)[O-])c2)NC(=O)N1 (stereo not drawn)	11.2µM*	10.8%	-11.9%	nt	-1.5	nt
Cc1ccc(S(=O)(=O)CC(=O)N(CCCN2CCOCC2)c2nc3c(F)cccc3s2)cc1	1.8%	nt	6.2%	i	17.0	-5.3%
Nc1ccc(S(=O)(=O)c2ccc(N)nc2)cc1	20.8%	nt	-10.0%	0.0%	-11.2	6.3%
Cn1c(=O)oc2cc(S(=O)(=O)Nc3ccc4c(c3)OCCO4)ccc21	-5.3%	10.8%	-19.9%	nt	-90.9*	nt
COc1ccccc1C(=O)C1CCCN(Cc2cn[nH]c2C2CCCCC2)C1 (stereo not drawn)	15.0%	2.8%	-21.6%	-14.3%	33.2	-28.8%
SMILES	HCV inhibitor	FBPA Giardia inh	FMDV inh	VACV mCherry inh	HCMV inh	VACV Venus inh
COc1cc(OC)c2c(C)c(CC(=O)N3CCCCC3)c(=O)oc2c1	nt	nt	26.0%	-3.0%	-7.3	-4.8%
COc1ccc2c(=O)c(-c3ccc(C)cc3)c(-c3ccccc3)oc2c1	13.2%	nt	0.0%	-2.4%	-10.2	-10.3%
O=C(c1cnn(-c2nccc(-c3ccco3)n2)c1C1CC1)N1CCCCC1c1cccnc1 (stereo not drawn)	nt	nt	-12.0%	-0.1%	nt	2.5%
O=S(=O)(c1ccc2c(c1)CCCC2)N1CCN(c2nc(-c3ccccc3)nc3ccccc23)CC1	nt	nt	nt	-12.6%	nt	-9.8%
C=CCn1cc(C(=O)OC)c(=O)c2cc(S(=O)(=O)N(CC)CC)ccc21	1.4%	1.0%	nt	i	-14.4	-15.3%
C=Cc1ccc(Cn2c(C(=O)O)c(CNCc3ccccc3)c3ccc(C)cc32)cc1	nt	nt	?	?	-102.4*	12.6µM*
CC1(C(=O)NS(=O)(=O)c2ccccc2Cl)CCN1C(=O)CC1CC1 (stereo not drawn)	nt	nt	?	35.9%	4.6	8.0%
COc1ccc(CN2CCN(c3ncnc4sc5c(c34)CCCC5)CC2)cc1F	nt	nt	?	?	-69.8*	?
O=S(=O)(CCc1nnc(-c2ccccc2)o1)c1ccc2ccccc2c1	-5.5%	-0.9%	9.1%	nt	-9.8	2.82µM*
CC(C)(C)n1nnnc1C(c1ccccc1)N1CCN(c2ncc(C(F)(F)F)cc2Cl)CC1 (stereo not drawn)	nt	nt	?	i	-77.5*	-5.2%
C/C(CCC(=O)OC[C@@H]1O[C@H](C#Cc2ccccc2)C=C[C@@H]1Oc1ccc(C)cc1)=N/O[C@@H](C)c1cc(-c2c(C)cc(C)cc2C)no1	nt	1.2%[12.9 µM]	nt	nt	nt	nt
CCOC(=O)N1CCN(c2nc(-c3ccc(OC)cc3)no2)CC1	12.6µM*	-0.3%	2.6%	nt	?	nt
O=C(CCCc1ccccc1)NCCN1CCOCC1	20.1%	8.2%	16.3%	-7.7%	-100.4*	-1.3%
CCCCNc1c(-c2ccc(-c3ccc(OC)cc3)c(OC)c2)nc2ccccn12	?	nt	?	31.6µM*	-39.9	?
O=C(O)COc1ccccc1/C=N/NC(=O)c1cccc(S(=O)(=O)N2CCOCC2)c1	14.2%	?	-5.8%	5.0%	-36.0	2.6%
COc1ccccc1C(=O)OCCc1ccccc1	-7.4%	nt	0.0%	i	-100.0*	0.0%
CCOC(=O)N1CCC(NC(=O)c2ccc3c(c2)N(Cc2cccc(C)c2)C(=O)c2ccccc2S3(=O)=O)CC1	nt	nt	-13.7%	?	-20.1	?
CCN(CC)S(=O)(=O)c1cccc(NC(=O)/C=C/c2ccc([N+](=O)[O-])cc2)c1	?	-1.6%	-23.2%	-10.1%	-15.0	-0.1%
Cc1ccc(S(=O)(=O)N2CCN(c3ncnc4sccc34)CC2)cc1	6.31µM*	nt	?	nt	-84.7*	nt
O=C(CSc1ccncc1)NCC1Cc2cccc(-c3cncnc3)c2O1 (stereo not drawn)	nt	nt	2.8%	i	nt	-9.0%
COC(=O)c1c(-n2c(C)cc(C=O)c2C)sc2c1CCCC2	-19.7%	1.5%	nt	-12.0%	-75.9*	-28.5%
CC(=O)/C=C/c1ccc2c(c1)S(=O)(=O)N(C1CCCC1)[C@H]2CC(C)=O	nt	nt	nt	-6.1%	nt	-8.0%

Screening results: PubChem, National Center for Advancing Translational Sciences (NCATS)
